# Measurements reported in the supplement of paper PMC8728848.
# The sample as a whole holds a higher share of the strongest signals than the screen did.
# B1: Na-CTL-1 (Necator americanus) (protein)
# chain: MQRSFLLLLVVLAGAWAVNTTIPLKLMGGFTPMKYQCVGRVSDIWADVLFLIESSDMITKSGFRQVIAFITATTKKMTIGQDEKQTRVGFITYGEEAKLIYDLDHWRSTEKLSDLVQKIPYVKSSGTNIAAAIALANKVFNSPTHRPNVPKVMVIVANGLKKGSQNPIPVATAFKDFGGIIITIEYTQYDNIQVPILKKIASEGYNIRSNDEDFSVRTLTNMLLQANCFCPDHYVPFRVNNPEFGCFVTAKIPSMWRDAAEMCRAVEEGKLVKVENEEKAAFIMKLVGPKKEAWIGLRYYGNKFQWTDGTKLNADDFNLWPEDIKELNGPHCVSMYQDQKDKKYYWRAGKCLEDMRYVCEVQPCSASNYCSEPVFMYRQKHRALLPAPPPPPN
# How the values were obtained:
# Assay in all cases: glycan array binding signal (z-score within array); higher = stronger binding
# Details in all cases: glycan notation: IUPAC condensed, linker removed
# [1] = target: Fuc(a1-2)Gal(b1-3)GalNAc(b1-3)Gal(a1-4)Gal(b1-4)Glc
# In short: (§1)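 The Consortium for Functional Glycomics database supplied 3228 glycan arrays, of which those lacking an available protein sequence were dropped. The binding signal, a within-array Z-score, was averaged across arrays of the same protein sequence and across linkers. Negative scores can be read as non-binding.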
# [2] = target: Fuc(a1-2)Gal(b1-4)GlcNAc(b1-2)Man
# In short: as §1
# [3] = target: Fuc(a1-2)Gal(b1-4)GlcNAc(b1-3)[Fuc(a1-2)Gal(b1-4)GlcNAc(b1-6)]GalNAc
# In short: as §1
# [4] = target: Fuc(a1-2)Gal(b1-4)[Fuc(a1-3)]GlcNAc(b1-3)Gal(b1-4)[Fuc(a1-3)]GlcNAc(b1-3)Gal(b1-4)[Fuc(a1-3)]GlcNAc
# In short: as §1
# [5] = target: Fuc(a1-2)[Gal(a1-3)]Gal(b1-3)GalNAc
# In short: as §1
# [6] = target: Fuc(a1-2)[Gal(a1-3)]Gal(b1-3)GlcNAc(b1-3)GalNAc
# In short: as §1
# [7] = target: Fuc(a1-2)[Gal(a1-3)]Gal(b1-4)GlcNAc(b1-3)[Fuc(a1-2)[Gal(a1-3)]Gal(b1-4)GlcNAc(b1-6)]GalNAc
# In short: as §1
# [8] = target: Fuc(a1-2)[Gal(a1-3)]Gal(b1-4)GlcNAc(b1-6)GalNAc
# In short: as §1
# [9] = target: Fuc(a1-2)[GalNAc(a1-3)]Gal(b1-3)GalNAc(a1-3)[Fuc(a1-2)]Gal(b1-4)GlcNAc
# In short: as §1
# [10] = target: Fuc(a1-2)[GalNAc(a1-3)]Gal(b1-4)[Fuc(a1-3)]GlcNAc(b1-3)GalNAc
# In short: as §1
# [11] = target: Fuc(a1-4)GlcNAc
# In short: as §1
# [12] = target: Gal(a1-3)Gal(b1-3)GlcNAc(b1-6)GalNAc
# In short: as §1
# [13] = target: Gal(a1-3)Gal(b1-4)GlcNAc(b1-2)Man(a1-3)[Gal(a1-3)Gal(b1-4)GlcNAc(b1-2)Man(a1-6)]Man(b1-4)GlcNAc(b1-4)GlcNAc
# In short: as §1
# [14] = target: Gal(b1-2)Gal
# In short: as §1
# [15] = target: Gal(b1-3)GalNAc(b1-4)Gal(b1-4)Glc
# In short: as §1
# [16] = target: Gal(b1-3)GlcNAc(b1-2)Man
# In short: as §1
# [17] = target: Gal(b1-3)GlcNAc(b1-3)Gal(b1-4)GlcNAc(b1-3)Gal(b1-4)GlcNAc(b1-2)[Gal(b1-3)GlcNAc(b1-3)Gal(b1-4)GlcNAc(b1-3)Gal(b1-4)GlcNAc(b1-6)]Man(a1-6)[Gal(b1-3)GlcNAc(b1-3)Gal(b1-4)GlcNAc(b1-3)Gal(b1-4)GlcNAc(b1-2)Man(a1-3)]Man(b1-4)GlcNAc(b1-4)[Fuc(a1-6)]GlcNAc
# In short: as §1
# [18] = target: Gal(b1-3)GlcNAc(b1-3)Gal(b1-4)GlcNAc(b1-6)[Gal(b1-3)GlcNAc(b1-3)]Gal(b1-4)Glc
# In short: as §1
# [19] = target: Gal(b1-3)[Fuc(a1-4)]GlcNAc
# In short: as §1
# [20] = target: Gal(b1-4)GlcNAc(b1-2)Man(a1-3)[Gal(b1-4)GlcNAc(b1-2)Man(a1-6)][Gal(b1-4)GlcNAc(b1-4)]Man(b1-4)GlcNAc(b1-4)[Fuc(a1-6)]GlcNAc
# In short: as §1
# [21] = target: Gal(b1-4)GlcNAc(b1-2)Man(a1-3)[GlcNAc(b1-4)][Gal(b1-4)GlcNAc(b1-2)Man(a1-6)]Man(b1-4)GlcNAc(b1-4)GlcNAc
# In short: as §1
# [22] = target: Gal(b1-4)GlcNAc(b1-2)Man(a1-6)[GlcNAc(b1-2)Man(a1-3)]Man(b1-4)GlcNAc(b1-4)GlcNAc
# In short: as §1
# [23] = target: Gal(b1-4)GlcNAc(b1-2)Man(a1-6)[Man(a1-3)]Man(b1-4)GlcNAc(b1-4)GlcNAc
# In short: as §1
# [24] = target: Gal(b1-4)GlcNAc(b1-2)[Gal(b1-4)GlcNAc(b1-6)]Man(a1-6)[Gal(b1-4)GlcNAc(b1-2)Man(a1-3)]Man(b1-4)GlcNAc(b1-4)[Fuc(a1-6)]GlcNAc
# In short: as §1
# [25] = target: Gal(b1-4)GlcNAc(b1-3)Gal(b1-4)GlcNAc(b1-2)[Gal(b1-4)GlcNAc(b1-3)Gal(b1-4)GlcNAc(b1-6)]Man(a1-6)[Gal(b1-4)GlcNAc(b1-3)Gal(b1-4)GlcNAc(b1-2)Man(a1-3)]Man(b1-4)GlcNAc(b1-4)GlcNAc
# In short: as §1
# [26] = target: Gal(b1-4)GlcNAc(b1-3)Gal(b1-4)GlcNAc(b1-3)Gal(b1-4)GlcNAc(b1-3)Gal(b1-4)GlcNAc(b1-2)Man(a1-3)[Gal(b1-4)GlcNAc(b1-3)Gal(b1-4)GlcNAc(b1-3)Gal(b1-4)GlcNAc(b1-3)Gal(b1-4)GlcNAc(b1-2)Man(a1-6)]Man(b1-4)GlcNAc(b1-4)[Fuc(a1-6)]GlcNAc
# In short: as §1
# [27] = target: Gal(b1-4)GlcNAc(b1-3)Gal(b1-4)GlcNAc(b1-3)Gal(b1-4)GlcNAc(b1-3)Gal(b1-4)GlcNAc(b1-3)Gal(b1-4)GlcNAc(b1-2)Man(a1-3)[Gal(b1-4)GlcNAc(b1-3)Gal(b1-4)GlcNAc(b1-3)Gal(b1-4)GlcNAc(b1-3)Gal(b1-4)GlcNAc(b1-3)Gal(b1-4)GlcNAc(b1-2)Man(a1-6)]Man(b1-4)GlcNAc(b1-4)GlcNAc
# In short: as §1
# [28] = target: Gal(b1-4)GlcNAc(b1-3)Gal(b1-4)GlcNAc(b1-3)[Gal(b1-4)GlcNAc(b1-3)Gal(b1-4)GlcNAc(b1-6)]GalNAc
# In short: as §1
# [29] = target: Gal(b1-4)GlcNAc(b1-3)[Gal(b1-4)GlcNAc(b1-6)]Gal(b1-4)GlcNAc
# In short: as §1
# [30] = target: GalNAc(a1-3)Gal
# In short: as §1
# [31] = target: GalNAc(b1-4)GlcNAc
# In short: as §1
# [32] = target: Glc(a1-4)Glc(a1-4)Glc(a1-4)Glc
# In short: as §1
# [33] = target: GlcNAc(b1-2)[GlcNAc(b1-4)]Man(a1-3)[GlcNAc(b1-4)][GlcNAc(b1-2)[GlcNAc(b1-6)]Man(a1-6)]Man(b1-4)GlcNAc(b1-4)[Fuc(a1-6)]GlcNAc
# In short: as §1
# [34] = target: GlcNAc(b1-3)Gal(b1-4)GlcNAc
# In short: as §1
# [35] = target: GlcNAc(b1-3)Gal(b1-4)GlcNAc(b1-3)Gal(b1-4)GlcNAc(b1-3)Gal(b1-4)GlcNAc(b1-2)[GlcNAc(b1-3)Gal(b1-4)GlcNAc(b1-3)Gal(b1-4)GlcNAc(b1-3)Gal(b1-4)GlcNAc(b1-6)]Man(a1-6)[GlcNAc(b1-3)Gal(b1-4)GlcNAc(b1-3)Gal(b1-4)GlcNAc(b1-3)Gal(b1-4)GlcNAc(b1-2)Man(a1-3)]Man(b1-4)GlcNAc(b1-4)[Fuc(a1-6)]GlcNAc
# In short: as §1
# [36] = target: GlcNAc(b1-3)[GlcNAc(b1-6)]Gal(b1-4)GlcNAc
# In short: as §1
# [37] = target: Man(a1-2)Man(a1-2)Man(a1-3)Man
# In short: as §1
# [38] = target: Man(a1-2)Man(a1-3)[Man(a1-6)]Man(a1-6)[Man(a1-2)Man(a1-3)]Man(b1-4)GlcNAc(b1-4)GlcNAc
# In short: as §1
# [39] = target: Man(a1-6)Man
# In short: as §1
# [40] = target: Neu5Ac(a2-3)Gal(b1-3)GalNAc(b1-4)[Neu5Ac(a2-3)]Gal(b1-4)Glc
# In short: as §1
# [41] = target: Neu5Ac(a2-3)Gal(b1-3)[Fuc(a1-4)]GlcNAc(b1-3)Gal(b1-3)[Fuc(a1-4)]GlcNAc
# In short: as §1
# [42] = target: Neu5Ac(a2-3)Gal(b1-4)Glc
# In short: as §1
# [43] = target: Neu5Ac(a2-3)[GalNAc(b1-4)]Gal(b1-4)GlcNAc
# In short: as §1
# [44] = target: Neu5Ac(a2-6)Gal(b1-4)Glc
# In short: as §1
# [45] = target: Neu5Ac(a2-6)Gal(b1-4)GlcNAc(b1-2)Man(a1-3)[Neu5Ac(a2-6)Gal(b1-4)GlcNAc(b1-2)Man(a1-6)]Man(b1-4)GlcNAc(b1-4)[Fuc(a1-6)]GlcNAc
# In short: as §1
# [46] = target: Neu5Ac(a2-6)GlcNAc(b1-4)GlcNAc(b1-4)GlcNAc
# In short: as §1
# [47] = target: Neu5Ac(a2-8)Neu5Ac(a2-8)Neu5Ac(a2-3)Gal(b1-4)Glc
# In short: as §1
binder,measurement,setting,value
B1,glycan array binding signal (z-score),[1],-0.262
same,glycan array binding signal (z-score),[2],0.123
same,glycan array binding signal (z-score),[3],-0.753
same,glycan array binding signal (z-score),[4],-0.334
same,glycan array binding signal (z-score),[5],-0.176
same,glycan array binding signal (z-score),[6],-0.06
same,glycan array binding signal (z-score),[7],2.8
same,glycan array binding signal (z-score),[8],-0.539
same,glycan array binding signal (z-score),[9],-0.489
same,glycan array binding signal (z-score),[10],14.8
same,glycan array binding signal (z-score),[11],13.6
same,glycan array binding signal (z-score),[12],-0.267
same,glycan array binding signal (z-score),[13],0.692
same,glycan array binding signal (z-score),[14],-0.582
same,glycan array binding signal (z-score),[15],-0.243
same,glycan array binding signal (z-score),[16],-0.258
same,glycan array binding signal (z-score),[17],1.66
same,glycan array binding signal (z-score),[18],-0.326
same,glycan array binding signal (z-score),[19],-0.259
same,glycan array binding signal (z-score),[20],-0.149
same,glycan array binding signal (z-score),[21],0.121
same,glycan array binding signal (z-score),[22],-0.602
same,glycan array binding signal (z-score),[23],3.16
same,glycan array binding signal (z-score),[24],0.921
same,glycan array binding signal (z-score),[25],2.03
same,glycan array binding signal (z-score),[26],2.87
same,glycan array binding signal (z-score),[27],0.78
same,glycan array binding signal (z-score),[28],-0.05
same,glycan array binding signal (z-score),[29],-0.557
same,glycan array binding signal (z-score),[30],-0.696
same,glycan array binding signal (z-score),[31],1.86
same,glycan array binding signal (z-score),[32],-0.045
same,glycan array binding signal (z-score),[33],-0.111
same,glycan array binding signal (z-score),[34],-0.383
same,glycan array binding signal (z-score),[35],1.69
same,glycan array binding signal (z-score),[36],-0.476
same,glycan array binding signal (z-score),[37],0.039
same,glycan array binding signal (z-score),[38],0.06
same,glycan array binding signal (z-score),[39],-0.528
same,glycan array binding signal (z-score),[40],0.065
same,glycan array binding signal (z-score),[41],-0.347
same,glycan array binding signal (z-score),[42],2.35
same,glycan array binding signal (z-score),[43],-0.222
same,glycan array binding signal (z-score),[44],-0.543
same,glycan array binding signal (z-score),[45],0.041
same,glycan array binding signal (z-score),[46],1.95
same,glycan array binding signal (z-score),[47],-0.34
